Screen size: about 3,300 compounds; about 50 (2%) were called active. Only a sample is shown. Potency and affinity values are given separately. Unmarked numbers belong to inactive results.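 The calls were made as follows: active = concentration giving half-maximal inhibition at or below 20 micromolar; inactive = half-maximal concentration above 20 micromolar, or not dose tested.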
Assay: Jurkat cell viability reduction – Jurkat E6.1, NIH starter set, primary screen (AID 364);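 also: 100% = cells treated with 4 µM doxorubicin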
Settings: Jurkat E6.1 viability, ATP luminescence, 48 h; at 4 µM; stronger effect = higher value

Row | Structure (SMILES) | inhibition [%]
1 | CCCOc1ccc(N2C(=O)CC(N(CCC)C(=O)CCC(=O)O)C2=O)cc1 (stereo not given) | -0.8
2 | COc1cccc(/C(O)=C2/C(=O)C(=O)N(CCN(C)C)C2c2ccc(Br)cc2)c1 (stereo not given) | -1.9
3 | CCOc1ccc(Br)cc1CC(=O)O | 13.6
4 | O=C(C(c1ccccc1)N1CCOCC1)N1CCOCC1 (stereo not given) | -13.4
5 | Cc1cc2c(c(=O)n1Cc1ccccn1)C(c1ccc3c(c1)OCO3)C(C#N)=C(N)O2 (stereo not given) | -0.2
6 | CCCCCOc1ccc(Cl)cc1CN1CCOCC1 | -0.4
7 | COc1cccc(C2/C(=C(\O)c3ccc(OC)c(OC)c3)C(=O)C(=O)N2c2cc(C)on2)c1 (stereo not given) | -14.4
8 | Cc1cc(C)nc(N(C#N)S(=O)(=O)c2ccccc2Cl)n1 | 1
9 | COc1ccc(NC(=O)CSC2=C(C#N)C(c3ccco3)C3=C(CCCC3=O)N2)c(OC)c1 (stereo not given) | 1.6
10 | COc1ccc(OC)c(NC(=O)CSC2=C(C#N)C(c3ccco3)C3=C(CCCC3=O)N2)c1 (stereo not given) | 4.8
11 | Cc1c(N2C(=O)SC(CC(=O)O)C2=O)c(=O)n(-c2ccccc2)n1C (stereo not given) | -2.7
12 | CC(=O)C1(C)OC(N)=C(C#N)C(c2ccccc2)C1(C#N)C#N (stereo not given) | 5.6
13 | COc1ccc(N2C(=O)C3C(C2=O)C2C=CC3C23CC3)c(OC)c1 (stereo not given) | 0.8
14 | COc1ccccc1NC(=O)Nc1nnc(C(C)C)s1 | 9.4
15 | COc1ccc(OC)c(C2=Nn3c(nnc3C3CCCCC3)SC2)c1 | 5.2
16 | c1ccc(-c2nnc3n2N=C(c2ccc4c(c2)OCO4)CS3)nc1 | -6.9
17 | CC(=O)[C@H]1[C@@H]2C(=O)N(c3cccc(Cl)c3)C(=O)[C@@H]2[C@H]2c3ccccc3C=CN21 | -1.9
18 | CCOC(=O)CNS(=O)(=O)c1cc(-c2nn(C)c(=O)c3ccccc23)ccc1C | 1.1
19 | C=C(C)CC1N(c2cccc(OC)c2)C(=O)[C@@H]2C(C(=O)O)[C@H]3C=C[C@@]12O3 (stereo not given in full) | 5.9
20 | CCCCOc1ccc(C(=O)Nc2ccc(N3CCN(C(C)=O)CC3)cc2)cc1 | 6.7
21 | N#CC1=C(N)NC(SCc2ccc(Cl)cc2)=C(C#N)C12CCCCC2 | 7.9
22 | COc1ccc(C(=O)CSC2=C(C#N)C3(CCCCC3)C(C#N)=C(N)N2)cc1 | 4.2
23 | Cc1csc(SCCn2c(Br)nc3c2c(=O)[nH]c(=O)n3C)n1 | -4.7
24 | N#CC1=C(N)C(C#N)(C#N)[C@H](c2ccncc2)[C@H]2CN(C(=O)OCc3ccccc3)CC=C12 | 2.4
25 | O=C(CSc1nnc(-c2ccco2)c(-c2ccco2)n1)Nc1ccccc1 | 0.1

Row | Structure (SMILES) | inhibition [%]
26 | COCCOC(=O)c1c(C)nc(SCC(=O)Nc2ccc(C)cc2)c(C#N)c1-c1ccco1 | 13.5
27 | C=CCN(C)CCCNC(=O)/C=N/O | 2.4
28 | CN(CCOC(=O)c1ccc2c(c1)OCCO2)Cc1ccccc1 | -9.3
29 | O=C(CC(c1ccco1)S(=O)(=O)c1ccccc1)c1ccc(F)cc1 (stereo not given) | -1
30 | c1cncc(-c2nnc3sc(-c4ccco4)nn23)c1 | 7.6
31 | COc1cc(-c2nn3c(-c4cccnc4)nnc3s2)cc(OC)c1OC | 3.2
32 | Cc1c(NS(=O)(=O)c2cccc3nsnc23)c(=O)n(-c2ccccc2)n1C | -5.3
33 | CCN(CC)CCN1C(=O)C(O)=C(C(C)=O)C1c1ccc(OC)c(OC)c1 (stereo not given) | -15.9
34 | Cc1ccc2cc(CNC(C)(C)C)c(=O)[nH]c2c1 | 7.6
35 | Cn1c(=O)cc(NCc2ccccc2)[nH]c1=O | -8.6
36 | CCc1c(C)c(C#N)c2nc3ccccc3n2c1-n1nc(C)cc1C | -5.3
37 | COCc1cc(C)nc(SCC(=O)Nc2ccc(C)c(C)c2)c1C#N | -5.4
38 | CCc1nc2c(sc3nc(N4CCOCC4)c4c(c32)CC(C)(C)OC4)c(=O)o1 | -2
39 | CN(C)CCCN1C(=O)C(=O)/C(=C(/O)c2ccccc2)C1c1ccccn1 (stereo not given) | 8.4
40 | CCOc1ccc(C2=Nn3c(nnc3-c3ccccn3)SC2)cc1 | 2.6
41 | CCOc1ccc(-c2nnc3sc(-c4ccccc4OC)nn23)cc1 | 1.2
42 | CCOc1ccc(C2=Nn3c(nnc3-c3cccnc3)SC2)cc1 | 2.1
43 | COc1ccc(C2=Nn3c(nnc3-c3ccccn3)SC2)cc1OC | 2.3
44 | c1ccc(C2=Nn3c(nnc3-c3ccccn3)SC2)cc1 | -9.2
45 | COc1ccc(C2=Nn3c(nnc3-c3cccnc3)SC2)cc1OC | -8.2
46 | Cc1cccc(-c2nnc3n2N=C(c2ccccc2)CS3)c1 | 13.9
47 | COc1ccc(OC)c(C2=Nn3c(nnc3-c3ccco3)SC2)c1 | -10.8
48 | CC1(C)CC(=O)C2=C(C1)N(CC1CCCO1)C(=O)C2(O)C(F)(F)F (stereo not given) | 7.7
49 | COc1ccc(-c2nc3n(n2)C(=O)CC(c2ccco2)S3)cc1 (stereo not given) | -1.6
50 | Cc1cc(NCC2CCCO2)n2c(nc3ccccc32)c1C#N (stereo not given) | 15.2

Source: PubChem BioAssay AID364 (The Scripps Research Institute Molecular Screening Center, 2006)
